Where “and” joins values, the source holds several entries; their conditions need not be identical. Equal entries are not always repeated. A number with no mark means an inactive call. Inconclusive results are not listed. Entries that show only a call come without a potency. Calls of active or inactive are those of the source. Unless noted, calls follow the shape of the dose curve; as a rule, active = well fitted curve in the direction sought with a large enough effect; inconclusive = small, poorly fitted or top-dose-only effect, or another doubt; inactive = no such curve, though single readings can be large; an effect the other way counts as inactive or inconclusive.
How the values were obtained:
OV90 = assay: Primary qHTS to identify gynecologic anti-cancer compounds using libraries of approved drugs and bioactive compounds (AID 1345084); details: Gynecologic cancer cell panel viability, ATPlite luminescence, 48 h; series mostly up to 57.5 µM; also: nearly all actives have a fitted effect of over 55% in size; also: potency is read from the fitted curve at half-maximal effect
How it was run: (§1)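 Cytotoxicity screen measuring ATP content by luciferase luminescence. Each compound is applied at five concentrations for 48 h at 37 C with 5% CO2.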

SKOV3 = assay: as above; details: Gynecologic cancer cell panel viability, ATPlite luminescence, 48 h; series mostly up to 57.5 µM
How it was run: as §1

Tov-21-G = assay: as above; details: Gynecologic cancer cell panel viability, ATPlite luminescence, 48 h; series mostly up to 57.5 µM
How it was run: as §1

Tov112D = assay: as above; details: Gynecologic cancer cell panel viability, ATPlite luminescence, 48 h; series mostly up to 57.5 µM
How it was run: as §1

[1] = Drug repurposing screens with cells derived from glioblastoma tumor samples (AID 1345199); details: GBM patient neurospheres viability, ATP luminescence, 48 h; Potency: tumour line A unless noted; series mostly up to 45.9 µM; also: nearly all actives have a fitted effect of over 40% in size; also: potency is read from the fitted curve at half-maximal effect
How it was run: (§2)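 Four patient lines of CD133+ GBM neurospheres were screened at several concentrations; hits were retested in those lines plus three slower-growing GBM lines, using 48-hour treatment and ATP-based viability.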

astro = assay: as above; details: viability, ATP luminescence, 48 h; series mostly up to 45.9 µM
How it was run: as §2

[2] = target: Nuclear receptor subfamily 1 group I member 2 (Rattus norvegicus) (UniProt Q9R1A7); assay: qHTS assay for small molecule activators of the rat pregnane X receptor (rPXR) signaling pathway (AID 651751; call rule not given here); details: rPXR reporter cells, luciferase (One-Glo), 24 h
Chain of Nuclear receptor subfamily 1 group I member 2 (Rattus norvegicus) (Q9R1A7 whole entry, looked up): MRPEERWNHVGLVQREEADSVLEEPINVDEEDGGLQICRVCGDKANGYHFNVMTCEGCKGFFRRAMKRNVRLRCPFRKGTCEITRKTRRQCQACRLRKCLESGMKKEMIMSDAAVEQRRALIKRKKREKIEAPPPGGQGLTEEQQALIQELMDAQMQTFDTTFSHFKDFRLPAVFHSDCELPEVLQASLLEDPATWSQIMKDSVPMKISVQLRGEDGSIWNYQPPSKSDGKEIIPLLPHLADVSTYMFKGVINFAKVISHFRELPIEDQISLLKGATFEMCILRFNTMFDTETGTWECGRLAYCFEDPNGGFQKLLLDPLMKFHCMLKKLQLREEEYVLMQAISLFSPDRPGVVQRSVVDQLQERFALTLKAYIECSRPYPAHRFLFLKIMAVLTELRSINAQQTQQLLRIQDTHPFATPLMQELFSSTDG

PA-1 = assay: Primary qHTS to identify gynecologic anti-cancer compounds using libraries of approved drugs and bioactive compounds (AID 1345084); details: Gynecologic cancer cell panel viability, ATPlite luminescence, 48 h; series mostly up to 57.5 µM; also: nearly all actives have a fitted effect of over 55% in size; also: potency is read from the fitted curve at half-maximal effect
How it was run: as §1

[3] = qHTS assay for small molecule activators of the human pregnane X receptor (PXR) signaling pathway (AID 720659; call rule not given here)
[4] = qHTS assay to identify inhibitors of the type 1 interferon - major histocompatibility complex class I in skeletal muscle: Counter screen cell viability and HiBit confirmation (AID 1347412); details: iHSKM muscle cells + IFN-b, HiBiT or CellTiter-Glo, 24 h; for activity change, negative = inhibition: at 45.9 µM (top of the series); also: potency is read from the fitted curve at half-maximal effect; as to all read-outs here: nearly all actives have a fitted effect of over 60% in size
How it was run: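 Myoblasts (C25cl48, HLA-B HiBiT) seeded in medium without dexamethasone, IFN-b 4 ng/ml added except unstimulated columns; 1 hr later compounds pinned (12-pt 1:3, top 46 uM final). Incubated 24 hrs, lysed 10 min, luminescence measured.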

## O=[N+]([O-])c1ccc([As](=O)(O)O)cc1
OV90
  Potency: inactive
SKOV3
  Potency: inactive
Tov-21-G
  Potency: inactive
Tov112D
  Potency: inactive
[1]
  Potency: inactive
astro
  Potency: inactive

## CCCCCCCCc1ccc(O)cc1
OV90
  Potency: inactive
SKOV3
  Potency: inactive
Tov112D
  Potency: inactive
[1]
  Potency: inactive
astro
  Potency: inactive
[2]
  max response: 3.32% and -2.12%

## O=C(O)C(Cl)Cl
OV90
  Potency: inactive
PA-1
  Potency: inactive
Tov-21-G
  Potency: inactive
Tov112D
  Potency: inactive
[1]
  Potency: inactive
astro
  Potency: inactive
[2]
  max response: 4.19% and -3.77%
[3]
  outcome: inactive

## CN(C)[C@@H]1C(=O)C(C(N)=O)=C(O)[C@@]2(O)C(=O)C3=C(O)c4c(O)cccc4[C@@](C)(O)[C@H]3[C@H](O)[C@@H]12
[1]
  Potency: inactive
astro
  Potency: inactive
[2]
  max response: 4.53% and -0.0906% and -2.17%

## C[C@]12CCC(=O)C(O)=C1CC[C@@H]1[C@H]3CCC(=O)[C@@]3(C)CC[C@@H]12
astro
  Potency: inactive

## C[C@]12N[C@H](Cc3ccccc31)c1ccccc12
[1]
  Potency: inactive
astro
  Potency: inactive

## ClC1=C(Cl)[C@]2(Cl)[C@@H]3[C@@H]4C[C@@H]([C@H]5O[C@@H]45)[C@@H]3[C@@]1(Cl)C2(Cl)Cl
PA-1
  Potency: inactive
Tov-21-G
  Potency: inactive
Tov112D
  Potency: inactive
astro
  Potency: inactive

## CCCN(CCC)c1c([N+](=O)[O-])cc(S(N)(=O)=O)cc1[N+](=O)[O-]
astro
  Potency: 31600 nM (active)

## CC(C)(C)C(O)C(Oc1ccc(Cl)cc1)n1cncn1 (stereo unspecified)
PA-1
  Potency: inactive
SKOV3
  Potency: inactive
Tov-21-G
  Potency: inactive
Tov112D
  Potency: inactive
astro
  Potency: inactive

## CC1(C)CC/C(=C/c2ccc(Cl)cc2)C1(O)Cn1cncn1 (stereo unspecified)
PA-1
  Potency: inactive
SKOV3
  Potency: inactive
Tov-21-G
  Potency: inactive
Tov112D
  Potency: inactive
astro
  Potency: inactive

## CC(C)(O)C(=O)Nc1ccc([N+](=O)[O-])c(C(F)(F)F)c1
[2]
  max response: -13.9%

## CCCCOC(=O)c1ccccc1C(=O)OCc1ccccc1
PA-1
  Potency: inactive
Tov-21-G
  Potency: inactive
Tov112D
  Potency: inactive
[1]
  Potency: inactive
astro
  Potency: inactive
[2]
  max response: 7.11% and 9.37%

## Nc1ccc(Cl)cc1N
PA-1
  Potency: inactive
Tov112D
  Potency: inactive

## CN(C)NC(=O)CCC(=O)O
[2]
  max response: -0.418% and -0.734%

## CCCCC(CC)COC(=O)c1ccccc1C(=O)OCC(CC)CCCC (stereo unspecified)
PA-1
  Potency: inactive
Tov-21-G
  Potency: inactive
Tov112D
  Potency: inactive
astro
  Potency: inactive

## c1ccc(C2(c3ccccc3)CC2C2=NCCN2)cc1 (stereo unspecified)
[1]
  Potency: inactive
astro
  Potency: inactive

## C/C=C(/C)C(=O)O[C@H]1C(C)=C2[C@H]([C@@H]1OC(=O)CCCCCCC)[C@@](C)(OC(C)=O)C[C@H](OC(=O)CCC)[C@@]1(O)[C@H]2OC(=O)[C@@]1(C)O
PA-1
  Potency: 158 nM (active)
Tov112D
  Potency: 501 nM (active)
[4]; HiBiT
  Potency: 7.9 nM (active)

## NC1=NC(=O)N2CC12 (stereo unspecified)
[1]
  Potency: inactive
astro
  Potency: inactive

## O=S(=O)(c1ccc(Cl)cc1)c1ccc(Cl)cc1
PA-1
  Potency: inactive
Tov-21-G
  Potency: inactive
Tov112D
  Potency: inactive
[1]
  Potency: inactive
astro
  Potency: inactive

## CCCCCCCCCC(CC)c1ccc(S(=O)(=O)O)cc1 (stereo unspecified)
PA-1
  Potency: inactive
Tov-21-G
  Potency: inactive
Tov112D
  Potency: inactive
[1]
  Potency: inactive
astro
  Potency: inactive
[2]
  max response: 0.683% and -5.48%

## CC1=C(O)C(=O)C=C2C1=CC=C1[C@@]2(C)CC[C@@]2(C)[C@@H]3C[C@](C)(C(=O)O)CC[C@]3(C)CC[C@]12C
[4]; HiBiT
  Potency: 787 nM (active)

## NC(=O)CN1CC(O)CC1=O (stereo unspecified)
[1]
  Potency: inactive
astro
  Potency: inactive

## CN[C@@H]1C[C@@H](c2ccc(Cl)c(Cl)c2)c2ccccc21
astro
  Potency: 20000 nM (active)
[4]; HiBiT
  activity change, negative = inhibition: -7.12%
[4]; Viability
  activity change, negative = inhibition: -20.4%

## CCCCCC[C@H]1C(=O)O[C@H](C)[C@H](NC(=O)c2cccc(NC=O)c2O)C(=O)O[C@@H](C)[C@@H]1OC(=O)CC(C)C
[4]; HiBiT
  activity change, negative = inhibition: -17.2%
[4]; Viability
  activity change, negative = inhibition: -10.9%
[3]
  outcome: inactive

## C[C@]12CC[C@@H]3[C@@H](CCC4=CC(=O)CC[C@@H]43)[C@@H]1CC[C@@H]2OC(=O)CCc1ccccc1
astro
  Potency: inactive

## CC(C)[C@]12O[C@H]1[C@@H]1O[C@]13[C@]1(O[C@H]1C[C@H]1C4=C(CC[C@@]13C)C(=O)OC4)[C@@H]2O
PA-1
  Potency: 100 nM (active)
Tov112D
  Potency: 100 nM (active)
[4]; HiBiT
  Potency: 62.5 nM (active)
[4]; Viability
  activity change, negative = inhibition: -10.5%

## C[C@@H]1[C@H](O)[C@@H](C)C=CC=CCCC=CC=CC=CC=C[C@H](O[C@H]2O[C@@H](C)[C@H](O)[C@@H](N)[C@@H]2O)CC2O[C@](O)(C[C@@H](O)[C@H](O)CC[C@@H](O)C[C@@H](O)C[C@@H](O)CC(=O)O[C@H]1C)C[C@H](O)[C@H]2C(=O)O
astro
  Potency: inactive

## Clc1cnc(Oc2ccc(Oc3ncc(Cl)cc3Cl)cc2)c(Cl)c1
[2]
  max response: 9.03%
[3]
  outcome: inactive

## CCCCc1ccc(C(=O)O)nc1
[1]
  Potency: inactive
astro
  Potency: inactive

## CCCCCCCCCCCCCCCC[N+](C)(C)C
SKOV3
  Potency: 28200 nM (active)
Tov-21-G
  Potency: 7940 nM (active)
astro
  Potency: 11200 nM (active)
[3]
  outcome: inactive

## COc1ccc(C(c2ccc(OC)cc2)C(Cl)(Cl)Cl)cc1
PA-1
  Potency: inactive
Tov-21-G
  Potency: inactive
Tov112D
  Potency: inactive

## CC(C)NC(C)Cc1ccc(I)cc1 (stereo unspecified)
astro
  Potency: inactive

## CCNC(=O)C[C@@H]1N=C(c2ccc(Cl)cc2)c2cc(OC)ccc2-n2c(C)nnc21
PA-1
  Potency: 891 nM (active)
Tov112D
  Potency: inactive

## COc1ccc2c(c[n+](C)c3c4cc5c(cc4ccc23)OCO5)c1OC
[4]; HiBiT
  Potency: 7010 nM (active)
[4]; Viability
  Potency: 8830 nM (active)

## O=C(Nc1ccccc1-c1ccc(Cl)cc1)c1cccnc1Cl
PA-1
  Potency: inactive
SKOV3
  Potency: inactive
Tov-21-G
  Potency: inactive
Tov112D
  Potency: inactive
astro
  Potency: inactive

## C[N+](C)(C)CC(=O)O
[1]
  Potency: inactive
astro
  Potency: inactive

## CC[C@@]1(O)C(=O)OCc2c1cc1n(c2=O)Cc2cc3ccccc3nc2-1
[4]; HiBiT
  Potency: 1.76 µM (active) and 1.98 µM (active)
[4]; Viability
  activity change, negative = inhibition: -5.85% and -9.34%

## CCCN1CCC[C@H](c2cccc(O)c2)C1
[1]
  Potency: inactive
astro
  Potency: inactive

## Nc1ccc(Sc2ccc(N)cc2)cc1
SKOV3
  Potency: inactive
Tov-21-G
  Potency: inactive
Tov112D
  Potency: inactive
astro
  Potency: inactive
[2]
  max response: 10.3% and 6.87%

## CCOP(=O)(NC(C)C)Oc1ccc(SC)c(C)c1 (stereo unspecified)
PA-1
  Potency: inactive
Tov-21-G
  Potency: inactive
Tov112D
  Potency: inactive
[1]
  Potency: inactive
astro
  Potency: inactive
[2]
  max response: 6.18% and 2.21%
